# The supplement of paper PMC6555819
# What was measured:
# Assay in all cases: PBM binding z-score (relative to random genomic background probes); higher = stronger binding; sequences stand for … in GC…GCGATTGACAGCGTAGAATGAAGG
# [1] = test system: RARb homodimer (NR concentration 270 nM)
# Summary of the method: (§1)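 Probes were double-stranded and carried 34-nt variable regions with direct-repeat seeds, single-nucleotide variants, half-site ablations and random human genomic background sequences, printed on custom Agilent 4×180K protein-binding microarrays. Arrays were incubated 1 h with ligand-free nuclear receptor dimers in PBS pH 7.4, 2% milk, 0.02% Triton X-100, 1 mM DTT, 0.2 mg/mL BSA and 0.4 mg/ml salmon testes DNA. Antibodies against each partner (one per run) detected binding, and scanned fluorescence was regression-normalized. Binding z-scores use the random background probes as reference.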
# [2] = test system: RARg:RXRa (NR concentration 270 nM, RXRa partner concentration 90 nM)
# Summary of the method: as §1
# [3] = test system: RARg homodimer (NR concentration 270 nM)
# Summary of the method: as §1
# [4] = test system: RXRa DBDmut IVT, anti-RXR (DBD mutation: RXRa K156A/R161A, NR concentration 90 nM)
# Summary of the method: as §1
# [5] = test system: RXRa homodimer (NR concentration 180 nM)
# Summary of the method: as §1
# [6] = test system: THRa:RXRa (NR concentration 90 nM, RXRa partner concentration 90 nM)
# Summary of the method: as §1
# [7] = test system: THRa homodimer (NR concentration 90 nM)
# Summary of the method: as §1
# [8] = test system: VDR:RXRa (NR concentration 270 nM, RXRa partner concentration 90 nM)
# Summary of the method: as §1
# [9] = test system: VDR homodimer (NR concentration 270 nM)
# Summary of the method: as §1
Sequence,PBM binding z-score [1],PBM binding z-score [2],PBM binding z-score [3],PBM binding z-score [4],PBM binding z-score [5],PBM binding z-score [6],PBM binding z-score [7],PBM binding z-score [8],PBM binding z-score [9]
ACTATTAGTTGAGACGAGGGCAACAGATAGGTTG,1.17,0.793,0.969,0.472,0.663,2.42,0.255,0.625,1.15
TTACCAAGGTGAGCTTAGGTCGTTGATCCAACTC,1.27,0.36,0.732,-0.17,0.352,3.88,0.952,0.561,-0.0607
CCTACTGGGCCATTCAGATGTCATTGATCATATG,0.108,0.278,0.389,0.148,-0.34,-0.291,-0.95,-0.54,-0.52
CGAATTAGGTCAGAACAGGACAGTGAAGGATGAT,2.36,2.65,3.43,0.886,1.29,3.86,1.01,0.932,0.142
TCAGACAGGTGAAGGTAACCCAGGTACGCAGTCG,1.25,0.745,0.803,0.992,1.29,1.48,0.57,0.641,0.454
CCTACTGGACCAAAGGTCATTGATTCCAATGCTC,4.9,5.27,4.97,1.85,6.4,3.46,1.67,5,3.18
TCTGCTAGGTCAACGATGGTCAGCTAATCTGCTA,3.36,4.01,4.95,1.24,2.42,3.15,0.461,1.54,-0.403
GCGACTGGGGCAAAGCAGGTTACTATAAGGTTGG,0.948,0.427,0.689,0.143,0.276,2.81,0.101,0.0986,-0.0549
CCTTACGGGTCACTCCAGGTTATAGGATCGGAGT,3.21,4.55,4.56,1.45,4.79,4.95,0.641,4.34,1.51
ACTTTCGGGTCAACGAGGTTATAGCACGCGTATA,3.85,5.69,5.44,3.12,6.2,4.62,3.51,7.85,4.05
CGTCCAAGGTCAAAGGAGGTCAGTGAAGACAGAT,5.57,6.67,7.08,3.52,6.32,5.42,2.98,6.53,4.01
ACTCAAAGTTCACTAGGTAACGTAAGATTCAGCT,3.65,4.84,5.79,4.63,3.51,2.22,0.585,4.17,4.45
CGTCCAAGGTCAGAGATGTCAGTGAATGCCGAGT,3.66,4.35,5.29,2.72,3.3,3.29,1.9,3.64,1.82
GCTCGGAGGACAAGGTCAGAGTTTTGTCCGTAGA,3.25,3.1,3.94,0.706,2.55,3.11,1.72,1.65,0.974
CAAACTAGGTCAACGGAAGGTCAAAGTCCGCATG,5.37,8.1,6.98,2.17,5.99,4.24,2.34,5.56,3.65
CAAACTAGGTAACCGGAAGGTCAAAGTCCGCATG,4.17,4.35,3.57,0.531,3.79,3.26,1.44,3.35,2.22
CCTCGAAGGACAGAAGGTCAGAGCTGTCCGCTTT,3.54,3.21,2.98,0.128,1.76,1.62,0.0154,0.957,0.121
TCGAGTAGGTTTGGGGCATTCAGAATGGCGTCGA,0.408,-0.658,-0.913,0.194,-0.158,0.0533,0.0117,-0.0942,-0.0123
CCTAGCAGGCCACTCTGGGTCACTCAAGGCTTGA,2.05,1.36,1.45,0.0538,0.851,3.4,0.412,0.79,0.081
AGAATGAGGTTACCCAAGATCAGGGAAACGCTTG,0.82,1.93,1.6,1.06,2.36,3.28,0.843,1.55,0.242
TCTAGCAGGCCAGAGGGTCACACAAGAGGTACGG,3.1,3.52,3.05,0.175,4,2.25,0.165,2.26,0.773
CCTCGGAGGACAACATGAGGTCAGAGCTGCCAGA,3.88,3.49,3.52,1.15,2.13,4.08,3.51,2.98,2.43
CCTACTGGCCCAAAGGTCATTGATTCCAATGCTC,4.89,4.89,4.36,1.06,5.05,3.3,0.916,4.28,2.14
CCTACTGGGCGATCAGGTCATTGATATCAACGTT,2.23,1.35,1.37,0.269,1.02,2.74,2.18,1.67,1.53
GGAACGAGGGCCAGTTGATAGCAGAGTTTGATGG,0.014,-0.18,0.0481,-0.0614,0.143,-0.74,-0.812,-0.702,-0.327
CCTTACGGGTCACGAGGTTATAGAACGACGAGCG,4.13,6.4,5.59,1.18,7.41,3.8,1.14,5.31,2.22
